# Reference: PubChem BioAssay AID1053183 (Broad Institute, 2014)
# Results with a measured potency or affinity are listed apart. The source made the active and inactive calls.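 The calls were made as follows: active = cytotoxic compounds with fitted half-maximal concentration at most double the highest valid dose; inconclusive = flat curve with moderate signal loss, or unreliable fit; inactive = the rest.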
# Experiment: HepG2 cell viability loss – cherry-picked samples, cytotoxicity control, dose response (AID 1053183)
# Conditions: CellTiter-Glo ATP luminescence, 72 h; series mostly up to 26 µM
row,Structure (SMILES),outcome
1,C[C@@H]1CN([C@@H](C)CO)C(=O)Cc2cc(NC(=O)C3CCCCC3)ccc2O[C@@H]1CN(C)Cc1ccc(Cl)c(Cl)c1,inactive
2,COc1ccc2c3c(n(C)c2c1)[C@@H](CO)N(CC1CC1)CC31CN(C(=O)c2ccc3c(c2)OCO3)C1,inactive
3,COc1cccc(-c2cccc(-c3nc(C(=O)Nc4ccc(-c5ccccc5)cc4)cc4c3[C@@H](CCO)N(S(=O)C(C)(C)C)C4)c2)c1 (stereo partly drawn),inactive
4,CN(C)C(=O)c1cccc(-c2ccc(C3[C@@H]4CN(Cc5ccccc5F)C[C@H]3N4)cc2)c1 (stereo partly drawn),inactive
5,C/C=C/c1ccc([C@H]2[C@@H](CO)N3C(=O)CN(Cc4ccc(F)cc4)C[C@@H]23)cc1,inactive
6,C[C@H](CO)N1C[C@H](C)[C@@H](CN(C)Cc2ccccc2)Oc2c(NC(=O)Cc3cn(C)c4ccccc34)cccc2C1=O,inactive
7,CNC[C@@H]1Oc2cc(C#Cc3ccccc3OC)ccc2S(=O)(=O)N([C@H](C)CO)C[C@H]1C,inactive
8,CO[C@@H](CN(C)Cc1cc(F)ccc1F)[C@@H](C)CN(C(=O)Nc1ccc(C(F)(F)F)cc1)[C@H](C)CO,inactive
